Here are results for nine compounds from PubChem BioAssay (NCI).

Structures are written as SMILES. About 83,000 compounds went through this panel and 20% of them were active in at least one assay; those are over-represented in the sample as a whole.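 Single-concentration screen, 48 h exposure, 96-well plates. Endpoint: percent growth. Below 10 = active.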 A number with no mark means an inactive call. Active and inactive are the calls of the source.

Test systems include NCI-H23 lung; NCI-H322M lung; NCI-H460 lung; HOP-92 NSCLC; NCI-H522 lung; A549/ATCC NSCLC; 786-0 renal; COLO 205 colon; DU-145 prostate; K-562 leukemia; MALME-3M melanoma; MDA-MB-231 breast; RXF 393 renal; SF-268 CNS; SF-295 CNS; SF-539 CNS; UACC-257 melanoma; M14 melanoma; HCT-15 colon.
Experiment in all cases: NCI-60 one-dose screen, 48 h (100 = growth as untreated, 0 = no growth, -100 = all killed)
What all share (conditions): 10 µM unless noted

As for `CC/C(=C(\CC)c1ccc(OCC[N+](C)(C)C)cc1)c1ccc(OC)cc1`, the growth is 56.7% in the assay with NCI-H23 lung; 99.3% with NCI-H322M lung; 40.1% with NCI-H460 lung; 45.3% with HOP-92 NSCLC; 32.7% in the assay with NCI-H522 lung; 53% in the assay with A549/ATCC NSCLC. The growth was 91.1% in the assay with 786-0 renal; 6.92% (active) in the assay with COLO 205 colon; 94.9% with DU-145 prostate; 30.4% with K-562 leukemia; 68.3% in the assay on MALME-3M melanoma; 71.9% in the assay with MDA-MB-231 breast. The growth with RXF 393 renal was 29%; in the assay on SF-268 CNS it was 61.2%; in the assay with SF-295 CNS, 76.2%; with SF-539 CNS, 59.9%; in the assay with UACC-257 melanoma, 39%; with M14 melanoma, 58.1%. The growth with HCT-15 colon is 97.6%.

Consider `COc1ccc(C2Nc3ncnc(N)c3N=C3c4ccccc4C(=O)C32)cc1` (centres undefined), for which the growth is 101% in the assay on NCI-H23 lung; 101% with NCI-H322M lung; 104% in the assay on NCI-H460 lung; 55.4% in the assay on HOP-92 NSCLC; 101% in the assay with NCI-H522 lung; 96.3% in the assay with A549/ATCC NSCLC. In addition, the growth in the assay on 786-0 renal was 93.5%; with COLO 205 colon, 93.2%; with DU-145 prostate, 102%; with K-562 leukemia, 84.5%; in the assay with MALME-3M melanoma it was 101%; with MDA-MB-231 breast it was 97.9%. The growth in the assay with SF-268 CNS was 84%; with SF-295 CNS, 96.9%; in the assay with SF-539 CNS it was 100%; in the assay with UACC-257 melanoma, 102%; in the assay on M14 melanoma, 94.8%; with HCT-15 colon, 89.4%.

For the compound `OC(CNC1CCCCC1)Cn1c2ccc(I)cc2c2cc(I)ccc21` (centres undefined), the growth in the assay on NCI-H23 lung is 76.6%; in the assay on NCI-H322M lung, 75.8%; with NCI-H460 lung, 70.1%; in the assay with HOP-92 NSCLC, -0.53% (active); in the assay with NCI-H522 lung, 67.5%; in the assay on A549/ATCC NSCLC it was 75%. In addition, the growth in the assay on 786-0 renal was 77.7%; in the assay with COLO 205 colon, 104%; in the assay on DU-145 prostate, 101%; with K-562 leukemia, 54.4%; in the assay on MALME-3M melanoma it was 68.9%; in the assay on MDA-MB-231 breast, 56.3%. Also, the growth was 78.3% in the assay with RXF 393 renal; 91.8% with SF-268 CNS; 47.2% with SF-295 CNS; 77.5% in the assay with SF-539 CNS; 84.8% in the assay on UACC-257 melanoma; 68.7% in the assay on M14 melanoma. The growth with HCT-15 colon is 65.7%.

Consider `O=c1oc2ccc(F)cc2c(=O)n1-c1ccc(I)cc1F`, for which the growth with NCI-H23 lung is 2.97% (active); with NCI-H322M lung, 8.02% (active); with NCI-H460 lung, 3.08% (active); in the assay on HOP-92 NSCLC, -17.6% (active); with NCI-H522 lung it was -15.8% (active); with A549/ATCC NSCLC, 5.88% (active). The growth in the assay on 786-0 renal was 0.0953% (active); in the assay on COLO 205 colon, 53.9%; in the assay with DU-145 prostate, 14.8%; in the assay on K-562 leukemia, 7.88% (active); in the assay on MALME-3M melanoma it was -22.1% (active); in the assay on MDA-MB-231 breast it was -25.4% (active). For the same compound, the growth in the assay with RXF 393 renal is -1.5% (active); in the assay with SF-268 CNS, 12.2%; with SF-295 CNS, -40% (active); in the assay on SF-539 CNS it was 3.66% (active); in the assay with UACC-257 melanoma, -14.8% (active); in the assay on M14 melanoma it was 3.58% (active). Further, the growth with HCT-15 colon was 5.2% (active).

With `Clc1ccc(Nc2scc3[n+]2CCC3)cc1`, the growth in the assay with NCI-H23 lung was 92.7%; in the assay on NCI-H322M lung, 101%; with NCI-H460 lung, 102%; with HOP-92 NSCLC, 81%; with NCI-H522 lung, 93.5%; in the assay on A549/ATCC NSCLC, 92.4%. Further, the growth with 786-0 renal is 94.9%; in the assay on COLO 205 colon, 120%; in the assay with DU-145 prostate it was 101%; with MALME-3M melanoma, 95.9%; in the assay with MDA-MB-231 breast it was 95.9%; in the assay with SF-268 CNS it was 93.2%. Besides, the growth in the assay with SF-295 CNS is 94.5%; with SF-539 CNS it was 97.1%; with UACC-257 melanoma, 94%; with M14 melanoma, 103%; in the assay with HCT-15 colon, 93.4%.

Consider `O=C1c2cc(Br)ccc2Oc2cc([N+](=O)[O-])ccc2N1c1ccc(I)cc1F`, for which the growth is 93% in the assay with NCI-H23 lung; 103% with NCI-H322M lung; 102% in the assay with NCI-H460 lung; 101% in the assay on HOP-92 NSCLC; 96.2% in the assay on NCI-H522 lung; 82% in the assay with A549/ATCC NSCLC. In addition, the growth was 104% in the assay on 786-0 renal; 123% in the assay with COLO 205 colon; 105% in the assay on DU-145 prostate; 101% with K-562 leukemia; 99.8% in the assay with MALME-3M melanoma; 101% in the assay on MDA-MB-231 breast. Further, the growth in the assay with RXF 393 renal was 94.5%; with SF-268 CNS, 93.1%; in the assay with SF-295 CNS, 98.2%; in the assay with SF-539 CNS it was 101%; in the assay on UACC-257 melanoma it was 97.6%; in the assay with M14 melanoma, 91.8%. The growth with HCT-15 colon is 97.7%.

As for `COC(=O)c1c2c(c(C)[n+]([O-])c1C)C(=O)C=C(NCc1ccc(F)c(F)c1)C2=O`, the growth is -76% (active) in the assay with NCI-H23 lung; -15.7% (active) with NCI-H322M lung; -26.3% (active) in the assay on NCI-H460 lung; -37.9% (active) in the assay with HOP-92 NSCLC; -53.1% (active) with NCI-H522 lung; -24.4% (active) in the assay on A549/ATCC NSCLC. Further, the growth in the assay with 786-0 renal is -3.8% (active); with DU-145 prostate, -99.6% (active); in the assay with K-562 leukemia it was 1.15% (active); in the assay on MALME-3M melanoma, -100% (active); with MDA-MB-231 breast, -31.2% (active); in the assay with RXF 393 renal, -51% (active). The growth in the assay on SF-268 CNS is -12.2% (active); with SF-295 CNS it was -99% (active); in the assay on SF-539 CNS, -95.7% (active); with UACC-257 melanoma, -83% (active); with M14 melanoma, -88.2% (active); with HCT-15 colon, -83.3% (active).

Regarding `N#CC(C#N)=Cc1c(-c2ccccc2)[nH]c2ccccc12`, the growth with NCI-H23 lung is 41%; in the assay on NCI-H322M lung, 61%; in the assay with NCI-H460 lung it was 16.9%; with HOP-92 NSCLC, 45.1%; with NCI-H522 lung, 50.2%; in the assay with A549/ATCC NSCLC, 37.1%. Further, the growth in the assay with 786-0 renal is 40%; in the assay on COLO 205 colon it was 20.4%; in the assay with DU-145 prostate it was 15.7%; with K-562 leukemia it was 12.7%; in the assay with MALME-3M melanoma, 81.3%; with MDA-MB-231 breast it was 50.2%. Further, the growth in the assay on SF-268 CNS was 44.6%; with SF-295 CNS it was 31.6%; with SF-539 CNS it was -11.7% (active); with UACC-257 melanoma it was 52.3%; in the assay with M14 melanoma it was 27.7%; in the assay on HCT-15 colon, 35.3%.

On to `Cc1ccc(Nc2nc(N)c3ccccc3n2)cc1Cl`, for which the growth in the assay on NCI-H23 lung was 53.8%; with NCI-H322M lung, 73.5%; in the assay with NCI-H460 lung, 56.8%; in the assay on HOP-92 NSCLC, 54.3%; in the assay with NCI-H522 lung, 41%; in the assay on A549/ATCC NSCLC, 48.1%. Further, the growth in the assay with 786-0 renal was 80.9%; with COLO 205 colon, 54.5%; in the assay with DU-145 prostate it was 45.9%; in the assay on K-562 leukemia, 51.3%; in the assay on MDA-MB-231 breast, 27.2%; with RXF 393 renal, 80.4%. In addition, the growth with SF-268 CNS was 78.5%; with SF-539 CNS, 81.5%; in the assay on UACC-257 melanoma, 108%; in the assay on M14 melanoma, 80.3%; in the assay on HCT-15 colon, 49.9%.
